An excerpt weighted towards active compounds, which were near 6.3% of everything screened.
Abs 340nm = compounds absorbing at 340 nm. compound absorbance at 340 nm, fold over control. fold change at 10 µM. 65,000 tested, under 10 active. AID 708;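 active = at 10 µM dose, initial 340 nm absorbance at least 2 fold that of control wells; inactive = change under 2 fold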;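 also: initial absorbance extrapolated from kinetic A340 decline of NADH oxidation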
MK inhibit = inhibitors of Streptococcus pneumoniae mevalonate kinase; purified MK, PK/LDH-coupled NADH absorbance 340 nm; inhibition, % at 10 µM; hit rate 0.48% among 65,000; AID 555;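 active = ranked among the strongest by inhibition in the single 10 µM screen, a fixed top-ranked set picked for dose follow-up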
Autofluor 339 = intrinsic fluorescence of library compounds, ex339/em460 – biochemical, MLSMR library, data from DPM-DC assay, artefact control, profiling panel; hit rate 5.5% among 65,000; compound autofluorescence, ex339/em460 nm, NADH buffer; active compounds read high; 1 = no-compound wells, NADH background; fluorescence fold increase at 10 µM;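 active = at 10 µM, mean starting fluorescence two-fold or more over control wells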;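 also: signal is the first read of a kinetic run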
NADH coupling = inhibition of NAD/NADH coupling enzymes, library profiling; IC50, µM (titrated, usually from 10 µM); coupled PK/LDH NADH assays, four targets; hit rate 0.02% among 65,000; AID 774;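 active = single-dose screening hits from any of four coupled enzyme assays that gave an IC50 when retested across doses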;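 also: the DPM-DC format reads NADH fluorescence rather than 340 nm absorbance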
PMK inhibit = S. pneumoniae PMK inhibition; hit rate 0.49% among 65,000; purified PMK, PK/LDH-coupled NADH absorbance 340 nm; AID 539; inhibition, % at 10 µM;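 active = top-ranked compounds by inhibition in the single 10 µM screen, taking a fixed number of the strongest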
Spn DPM-DC inh = blocks S. pneumoniae diphosphomevalonate decarboxylase; hit rate 0.49% among 65,000; purified DPM-DC, PK/LDH coupled NADH fluorescence; calls only at 10 µM;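 active = the 320 compounds with the highest percent inhibition in the single-dose primary screen, excluding strongly autofluorescent ones, cut at about 32% in these data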;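 also: kinetic rate of NADH fluorescence loss reporting ADP formed by the decarboxylase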
Each line names hits and unclear results; the compound was inactive in the other large screens; ! = not active in a repeat.

CCOC(=O)c1c(C)n(C)c2ccc(O)c(CN3CCN(C)CC3)c12	none
O=C(c1ccccc1)c1coc2ccc(O)c(CN3CCOCC3)c12	none
COc1ccc2[nH]c(C(=O)O)c(NS(=O)(=O)c3ccc(OC)c(OC)c3)c2c1	Autofluor 339 2.2
COc1ccc(C)cc1NC(=O)CCC(=O)Nc1ccc2nc(N3CCN(C)CC3)cc(C)c2c1	Autofluor 339 2.5
COc1ccc(-c2nnc(-c3ccc(N)cc3)o2)cc1	Autofluor 339 2.9 (not shown: Spn DPM-DC inh)
COc1ccc2c(c1OC)C(=O)OC2C1c2c(cc3c(c2OC)OCO3)CCN1C (stereo not given)	PMK inhibit 26!
Clc1ccc(Cn2ncc3c(N4CCOCC4)ncnc32)cc1	none
COc1ccccc1NC(=O)CCn1c(=O)sc2ccccc21	none
CCOC(=O)c1[nH]c2ccc(F)cc2c1NC(=O)C(C)N1CCc2cc(OC)c(OC)cc2C1 (stereo not given)	none
Nc1cccc(-c2nc3ccc(N)cc3s2)c1	Autofluor 339 3.87 (not shown: Spn DPM-DC inh)
COC(=O)C1=C(C)NC(C)=C(C(=O)OC)C1c1cc2ccc(C)cc2[nH]c1=O	Autofluor 339 2.2
Cc1nnc(NC(=O)C(C)Oc2ccc3c(C)cc(=O)oc3c2)s1 (stereo not given)	none
CCOCCCNC(=O)C1CCN(S(=O)(=O)N(CC(C)C)CC(C)C)CC1	PMK inhibit 26
O=C(Nc1ccc(F)cc1)N(CCCN1CCOCC1)Cc1cc2cc3c(cc2[nH]c1=O)OCCO3	Autofluor 339 3.2 (not shown: Spn DPM-DC inh)
Oc1oc(-c2ccco2)nc1C=Nc1cccc(Cl)c1	none
CC(=O)Nc1sc(C)c(C)c1C(=O)OC1CCOC1=O (stereo not given)	none
CC(Sc1nnc(N)s1)c1ccccc1Cl (stereo not given)	none
Cc1ccc2c(n1)sc1c(N)ncnc12	Autofluor 339 2.1
Cc1cc(N2C(=O)CCC2=O)n(-c2ccccc2)n1	none
C=CCn1cnc2c(c1=O)c1nc3ccccc3nc1n2/N=C/c1ccccn1	Autofluor 339 2.5
CCCCOC(=O)C1=C(C)Nc2ncnn2C1c1cc(OC)c(OC)cc1OC (stereo not given)	none
Cc1cc(NC(=O)c2cc(-c3ccccn3)nc3ccccc23)no1	none
O=C(c1ccco1)N1CCN(c2ccc(Cl)c(Cl)c2)CC1	none
Cc1cc(C)n2nc3nc4c(cc3c2n1)CCCC4	Autofluor 339 2.2 (not shown: Spn DPM-DC inh)
Cc1nn(-c2ccccc2)c2sc(-c3n[nH]c(=S)o3)cc12	Autofluor 339 3.9 (not shown: Spn DPM-DC inh)
Cc1cc(NC(=O)CN2CCCC2c2nc3ccccc3s2)no1 (stereo not given)	none
O=C(O)c1cc(S(=O)(=O)O)ccc1O	none
Cc1[nH]c2ccc(-c3nnc(SCC(=O)NCc4ccco4)n3Cc3ccccc3)cc2c1C	none
CCn1c(SCC(=O)c2cc(OC)ccc2OC)nnc1C1CC1	none
c1ccc2c(N3CCCCC3)nc(N3CCCCC3)nc2c1	none
CCOC(=O)N1CCC(NC(=O)c2ccc3c(c2)N(CC)CCS3)CC1	Autofluor 339 2.4 (not shown: Spn DPM-DC inh)
CCOc1ccc2nc(NCCCNS(=O)(=O)c3ccccc3)c(C#N)cc2c1	Autofluor 339 2.32
COC(=O)c1ccccc1NC(=O)n1cc(C)cn1	Autofluor 339 3.6 (not shown: Spn DPM-DC inh)
CC1(C)CC(=O)C2=C(C1)NC(=O)CC2c1ccc(N(CCC#N)CCC#N)cc1 (stereo not given)	none
CCOC(=O)c1c(C)oc2ccc(O)c(CN3CCCCC3)c12	none
O=C(CSc1nc2[nH]ncc2c(=O)n1-c1ccccc1Br)NCc1ccco1	none
CCN(CC)c1nc(N2CCOCC2)c(C#N)c2c1CN(C)CC2	none
COc1ccccc1NC(=O)c1ccc(Br)o1	none
COC(=O)C1=C(C)NC(C)=C(C(=O)OC)C1c1cc2cc(C)ccc2[nH]c1=O	Autofluor 339 2.7
O=C(C1CCCN(S(=O)(=O)c2ccc(F)cc2)C1)N(Cc1cccs1)C1CC1 (stereo not given)	none
O=C(COC(=O)Cc1ccc(S(=O)(=O)N2CCOCC2)s1)NCc1ccccc1	MK inhibit 49
COc1ccccc1CC(=O)Nc1ccc(-c2nnc(-c3ccco3)o2)cc1	Autofluor 339 2.3 (not shown: Spn DPM-DC inh)
CCCc1cc(=O)n2c(nc3ccccc32)[nH]1	Autofluor 339 3.89 (not shown: Spn DPM-DC inh)
CCCOc1ccc(-c2nnc(-c3ccncc3)o2)cc1	Autofluor 339 2.4
CCOC(=O)Cc1csc(NC(=O)c2ccc(Br)s2)n1	none
CCOC(=O)c1ccccc1NC1c2ccccc2C(=O)N1C1CCN(C(=O)OCC)CC1 (stereo not given)	Autofluor 339 2.4 (not shown: Spn DPM-DC inh)
Cn1c(-c2ccccc2)cc(=O)c2ccccc21	none
COc1ccc(CCNC(=O)CC2Nc3ccccc3NC2=O)cc1 (stereo not given)	Autofluor 339 2.12
COc1ccc(NS(=O)(=O)c2cccc(-c3nnc4n3CCCCC4)c2)cc1	none
CN(C)CCN(Cc1ccccc1)c1ccccn1	none
COc1ccc(CCNc2oc(-c3ccc(C)cc3)nc2C#N)cc1OC	Autofluor 339 2.1 (not shown: Spn DPM-DC inh)
COc1cc(CN2CC(C)OC(C)C2)cc(OC)c1 (stereo not given)	MK inhibit 45.0
CCCCC(C(=O)NCCC(C)C)N(CCCN1CCOCC1)C(=O)c1snc(C(N)=O)c1N (stereo not given)	Autofluor 339 2.08
C=CCn1c(SCC(=O)NCc2cccs2)nnc1C1CCCCC1	none
O=C(Nc1nnc(-c2cccs2)o1)c1cccc(C(F)(F)F)c1	none
Cc1ccc(-c2nc3cnccn3c2Nc2ccccc2)o1	Autofluor 339 2.12 (not shown: Spn DPM-DC inh)
CSc1c(C#N)c(N)c(C#N)c2c1COC(C)(C)C2	Autofluor 339 2.1 (not shown: Spn DPM-DC inh)
COc1cccc(CNC(=O)c2ccccc2N)c1	Autofluor 339 3.9 (not shown: Spn DPM-DC inh)
CCOC(=O)Nc1cc(=O)c2ccccc2o1	none
CC1(C)CC(=O)C(C(C2=C(O)CC(C)(C)CC2=O)c2cccnc2)C(=O)C1 (stereo not given)	none
CC1CCc2c(sc(NC(=O)c3noc4c3CCCC4)c2C(N)=O)C1 (stereo not given)	Autofluor 339 4.8 (not shown: Spn DPM-DC inh)
Cc1ccc(C)n1-c1ccc(N2CCOCC2)nc1	Autofluor 339 3.7 (not shown: Spn DPM-DC inh)
O=c1c(-c2ccccc2)coc2c(CN3CCCC3)c(O)ccc12	Autofluor 339 3.9 (not shown: Spn DPM-DC inh)
COc1ccc(/C(O)=C2/C(=O)C(=O)N(CCCN(C)C)C2c2ccco2)cc1Cl (stereo not given)	none
COC(=O)c1ccccc1S(=O)(=O)N(Cc1cc2ccc(OC)cc2[nH]c1=O)CC1CCCO1 (stereo not given)	PMK inhibit 25
CCNc1nc(C)cc(COC)c1C#N	Autofluor 339 2.2 (not shown: Spn DPM-DC inh)
O=C(O)C(Oc1ccc2c3c(c(=O)oc2c1)CCC3)c1ccccc1 (stereo not given)	Autofluor 339 3.7 (not shown: Spn DPM-DC inh)
COc1cc(OC)c(C2CC(=O)N3CN(c4ccccc4)CSC3=C2C#N)cc1OC (stereo not given)	MK inhibit 64
COc1cc(OC)cc(-c2cc3nc4c(c(N5CCN(c6cnccn6)CC5)n3n2)CCCC4)c1	Autofluor 339 2.75

Assay outcomes: PubChem, SRMLSC
